Bioassay records deposited in PubChem BioAssay by several laboratories.
aDG glyco act = increases alpha dystroglycan glycosylation; Pro5-aDG cells, alpha-DG glycosylation AlphaScreen (IIH6); 0% Pro5, 100% B10-LARGE cell signal; activation, % at 10 µM; 360,000 compounds, 0.22% hits; AID 624168;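 active = activation of at least 8% versus controls, or a plate z-score of at least 8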;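 also: Pro5 are CHO cells carrying HIG-tagged alpha-DG that lacks glycosylation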
FAS TE block = inhibitors of human fatty acid synthase thioesterase domain. AID 602261. recombinant FAS-TE, OMFH fluorogenic substrate, fluorescence endpoint. P49327. 360,000 compounds, 0.67% hits. inhibition, % at 15 µM;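 active = compounds whose normalised, plate-corrected inhibition of enzyme fluorescence in the single-dose primary screen is 50% or more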
GRIN3A LBD mod = NR3A (human) ligand-binding domain modulation. NR3A LBD differential scanning fluorimetry, Tm shift; 0% = protein alone, 100% = glycine-bound protein. Tm shift relative to glycine control, % at 25 µM. 340,000 compounds, 2.5% hits. AID 1259313;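 active = melting temperature shift of at least 10% of the positive control shift, at one fixed dose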
ADAM10 inh = ADAM10 inhibition, QFRET primary screen. inhibition, % at 7 µM. 370,000 compounds, 0.62% hits. AID 720582. O14672. recombinant ADAM10, EDANS/DABCYL FRET peptide cleavage, 3 h;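 active = inhibition above a per-campaign cutoff equal to the mean of compounds falling between control-based bounds plus 3 SD, cut at about 20% in these data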
ADAM17 inh = inhibits human ADAM17; inhibition, % at 6.95 µM; 370,000 compounds, 0.83% hits; P78536; recombinant ADAM17, EDANS/DABCYL FRET peptide cleavage; AID 720648;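 active = inhibition above the mean of compounds lying between control limits plus 3 SD, set per campaign, cut at about 8.5% in these data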
Numbers stand for hits; - = inactive; . = no result given. Shown are actives, neighbours in structure and some others; about 4% of the full set was active somewhere.

SMILES | aDG glyco act | FAS TE block | GRIN3A LBD mod | ADAM10 inh | ADAM17 inh
CCCCCCCCCCNC(=O)C(=O)Nc1ccccn1 | - | - | 12 | . | .
COc1ccccc1Cn1c(=S)[nH]c2cc(C(=O)NCC3CCCO3)ccc2c1=O (configuration not stated) | - | - | - | - | -
O=C(Cc1ccccc1)NC1CCN(C(=O)c2ccc([N+](=O)[O-])cc2)CC1 | - | - | - | - | -
C=CCOc1ccc(/C=N/Nc2ccccn2)cc1OC | - | - | - | - | -
CSc1cccc(NS(=O)(=O)c2ccc(F)cc2)c1 | - | - | - | - | -
O=C(Nc1ccccc1)c1oc2ccccc2c1NC(=O)C1CC1 | - | - | 13 | - | -
COC(=O)Cn1c(=NC(=O)c2cc(-c3cccs3)nc3ccccc23)sc2cc(S(N)(=O)=O)ccc21 | - | - | 16 | - | -
CC(OC(=O)c1c2c(nc3ccccc13)/C(=C\c1ccc3c(c1)OCO3)CCC2)C(=O)Nc1ccc(S(N)(=O)=O)cc1 (configuration not stated) | - | - | 22 | . | .
O=C(CN(CCc1ccccc1)S(=O)(=O)c1ccc(Cl)cc1)N/N=C/c1ccc2c(c1)OCO2 | - | - | 13.0 | - | -
COc1cc(NC(=O)c2cc3c(Cl)nc4ccccc4c3s2)cc(OC)c1OC | - | - | - | - | -
CCCCNC1=CC(=O)C(=O)c2ccccc21 | 6.9 | - | - | - | -
CC(NC(=O)c1ccco1)C(=O)N1CCN(S(=O)(=O)c2ccccc2C#N)CC1 (configuration not stated) | - | - | - | - | -
COc1ccc(/C=C2\SC(N3CCc4ccccc4C3)=NC2=O)cc1 | - | - | 11.5 | - | -
COc1ccc(NC(=O)C2CCC(=O)N2C(=O)OCc2ccccc2)cc1 (configuration not stated) | - | - | 10.8 | - | -
Cn1c(SCC(=O)Nc2cccc(F)c2)nnc1-c1cc2ccccc2o1 | - | - | 11.0 | - | -
CCOc1ccc(S(=O)(=O)Nc2ccc(S(=O)(=O)N3CCCCC3)cc2)cc1 | - | - | - | - | -
C=CCn1c(C)cc(C(=O)COc2nncc3ccccc23)c1C | - | - | 15.8 | - | -
O=C(NCc1ccccc1)c1ccco1 | - | - | - | - | -
CCCN(CCC)S(=O)(=O)c1ccc(C(=O)Nc2nnc(-c3cc(OC)cc(OC)c3)o2)cc1 | 5.5 | - | - | . | .
O=C(Nc1cc(S(=O)(=O)Nc2ccccc2Cl)ccc1O)c1cc2c(s1)CCCC2 | - | - | 11.9 | - | -
COc1ccc(C(=O)/C=C/c2cn(CC(O)CN3CCOCC3)c3ccccc23)cc1 (configuration not stated) | - | - | - | . | .
CCC(Oc1ccc(Cl)cc1)C(=O)N1CC(=O)Nc2ccccc21 (configuration not stated) | - | - | - | - | -
O=C(Nc1ccc(Cl)c(Cl)c1)Nc1nnc(-c2ccncc2)s1 | - | - | 13 | - | -
Cc1ccc(NC(=O)Nc2ccc(F)c(Cl)c2)cc1 | - | - | 32 | - | -
CC1(C)C2CCC1(C)C(OC(=O)CC(=O)O)C2 (configuration not stated) | . | . | 10.3 | - | -
SMILES | aDG glyco act | FAS TE block | GRIN3A LBD mod | ADAM10 inh | ADAM17 inh
N#C/C(=C\c1ccc(N2CCCCC2)c([N+](=O)[O-])c1)c1nn(-c2ccccc2)c(N)c1C#N | - | - | - | - | -
COc1ccccc1NC(=O)Nc1ccc(NC(=O)c2ccccc2O)cc1 | - | - | 32 | - | -
COc1ccc(C(=O)/C=C(\Nc2ccc(Br)c(C)c2)c2ccc(OC)cc2OC)c(OC)c1 | . | . | . | - | -
NC(=S)n1[nH]c(-c2ccc([N+](=O)[O-])cc2)c(N=Nc2cccc([N+](=O)[O-])c2)c1=O | - | - | 26.5 | - | -
COc1cc(OC)c(NC(=O)c2cc3ccccc3cc2O)cc1Cl | - | - | 26.1 | - | -
COc1cccc(C(O)c2nc(-c3cccc(NC(C)=O)c3)cs2)c1 (configuration not stated) | - | - | . | - | -
CCN1C[C@@H]2[C@@H]3C(=O)N(C)C(=O)[C@@H]3[C@](Cc3ccccc3)(C(=O)OC)N2C1=NCc1ccccc1 | - | - | - | - | -
CN(Cc1ccccc1)C(=O)c1[nH]cnc1C(=O)NCc1ccc(CNC(=O)OC(C)(C)C)cc1 | - | - | - | - | -
O=C(Nc1cc(S(=O)(=O)N2CCOCC2)ccc1O)c1ccc(S(=O)(=O)N2CCCCC2)cc1 | - | - | - | - | -
COc1ccc2c(c1)c(=O)oc1cc(OCC(=O)N3CCC(C)CC3)ccc12 | - | - | - | . | .
CC(=O)NC(NC(=S)Nc1ccc(N=Nc2ccccc2)cc1)C(Cl)(Cl)Cl (configuration not stated) | - | - | 13 | - | -
Cc1cc(NC(=O)CCS(=O)(=O)c2ccc3c(c2)NC(=O)C(C)S3)ccc1Br (configuration not stated) | - | - | - | . | .
O=C1c2ccccc2NC(c2ccc(-c3ccc(C(F)(F)F)cc3)o2)N1O (configuration not stated) | - | - | 23.1 | - | -
